# In PubChem BioAssay AID1053115 (Broad Institute, 2014):
# Results with a measured potency or affinity are listed apart. Calls of active or inactive are those of the source.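 How the source made its calls: active means cytotoxic compounds whose fitted half-maximal concentration is at most twice the top valid tested dose; inconclusive means flat curve showing 30 to 70% signal loss, or poor fit; inactive means the rest.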
# Assay: viability loss in A549 lung cells – cell-based, 24 h, CellTiter-Glo luminescence, cherry-picks, cytotoxicity control, dose response (AID 1053115)
# Details: CellTiter-Glo ATP luminescence; series mostly up to 30 µM
row,SMILES,outcome
1,C[C@@H](O)C#Cc1ccc2c(c1)O[C@@H](CN(C)Cc1ccncc1)[C@@H](C)CN([C@@H](C)CO)S2(=O)=O,inactive
2,Cc1ccc(S(=O)(=O)N(C)C[C@H]2Oc3cc(C#Cc4ccncc4)ccc3S(=O)(=O)N([C@@H](C)CO)C[C@H]2C)cc1,inactive
3,COc1ccccc1CN1CC[C@@H]2[C@H]1c1cc(-c3ccc(C(=O)N(C)C)cc3)ccc1N[C@@H]2CO,inactive
4,CN(C)C(=O)c1ccc(-c2cccc(-c3nc(C(=O)NC4CCCCC4)cc4c3[C@@H](CCO)N([S@](=O)C(C)(C)C)C4)c2)cc1,inactive
5,CO[C@H]1CN(C)C(=O)c2ccc(NC(=O)c3ccc(F)cc3)cc2OC[C@H](C)N(C(=O)c2ccc(F)cc2)C[C@@H]1C,inactive
6,C[C@@H]1CN([C@@H](C)CO)C(=O)Cc2cc(NC(=O)C3CCCCC3)ccc2O[C@H]1CN(C)C(=O)Nc1ccccc1,inactive
7,C[C@H]1CCCCO[C@H](CN(C)S(=O)(=O)c2ccc(Cl)cc2)[C@@H](C)CN([C@@H](C)CO)C(=O)c2cc(NC(=O)Nc3ccc(F)cc3)ccc2O1,inactive
8,Cc1noc(C)c1S(=O)(=O)Nc1ccc2c(c1)C(=O)N([C@@H](C)CO)C[C@@H](C)[C@H](CN(C)S(=O)(=O)c1cccs1)O2,inactive
9,C[C@H](O)C#Cc1ccc2c(c1)O[C@@H](CN(C)Cc1ccccc1)[C@@H](C)CN([C@@H](C)CO)S2(=O)=O,inactive
10,CN1c2ccc(C#Cc3cccnc3)cc2[C@H]2[C@H](CCN2C(=O)C2CCCCC2)[C@@H]1CO,inactive
11,C[C@@H](O)C#Cc1ccc2c(c1)O[C@H](CN(C)Cc1ccccc1)[C@@H](C)CN([C@@H](C)CO)S2(=O)=O,inactive
